# Test results published in PubChem BioAssay (Tox21).
# Values joined by “and” are separate entries in the source; they are usually repeats but may differ in a detail not shown here. Equal values may be shown once. Records with an inconclusive call do not appear. Entries that show only a call come without a potency. Active and inactive are the calls of the source. The call rests on the fitted dose curve; in most records, active means well fitted activation curve with a large enough effect in the repeat runs; inconclusive means weak or mixed curves; inactive means flat fitted curve, though single readings scatter.
# Test: Caspase-3/7 induction in HepG2 cells by small molecules, qHTS assay (AID 1346978); further: nearly all actives have a fitted effect of over 15% in size
# Conditions: HepG2 caspase-3/7 activation, Caspase-Glo luminescence, 17 h; series mostly up to 92.4 µM
# From the text: National Center for Advancing Translational Sciences [NCATS] NIH Chemical Genomics Center [NCGC] U.S. Environmental Protection Agency [EPA] National Institutes of Environmental Health Sciences [NIEHS] National Toxicology Program [NTP] Assay overview: Apoptosis is a process of programmed cell death and plays a central role in the development of multicellular organisms. It is a highly regulated process and induces cell death by activating caspases, which are the members of cysteine aspartic acid-specific protease (caspase) family. Caspases involved in apoptosis are classified by their mechanism of action as initiator caspases (caspase-2, -8, -9 and -10) and executioner caspases (caspase-3, -6, and -7). Inhibition of apoptosis results in number of cancers, autoimmune diseases, inflammatory diseases and viral infection. To identify small molecule compounds that induce apoptosis, a homogeneous, luminescent Caspase-Glo 3/7 assay was used. Wild type HepG2 cells were used to screen Tox21 libraries for identifying caspase-3/7 activity inducers.
# Assay Protocol Summary: HepG2 cells were dispensed at 2,000 per well in 5uL of culture medium into white solid bottom 1536-well plates (Corning Life Sciences, Corning, NY) using a Multidrop Combi (Thermo Scientific, Waltham, MA) dispenser. The assay plates were incubated at 37 C and 5% CO2 for 5hr, and then 23nL of compounds dissolved in DMSO and positive control were transferred using a Pintool station (Wako, San Diego, CA). The assay plates were incubated at 37C and 5% CO2 for 17hr. For caspase-3/7 activity read, 4uL of Caspase-Glo 3/7 reagent (Promega Corporation, Madison, WI) was added to each well of the assay plates using Flying Reagent Dispenser (FRD, Aurora Discovery, San Diego, CA) and incubated the assay plates at room temperature for 30min. The luminescence signal was quantified using a ViewLux plate reader (Perkin Elmer, Shelton, CT).
# Potency means the concentration at half of the fitted maximal effect.
row,SMILES,Potency
1,C=CC(=O)N(C)C,inactive
2,Cc1cccc(OP(=O)(Oc2cccc(C)c2)Oc2cccc(C)c2)c1,inactive
3,O=[N+]([O-])c1ccc(Oc2ccc(C(F)(F)F)cc2[N+](=O)[O-])cc1,inactive
4,CC(C)[C@H](C(=O)OC(C#N)c1cccc(Oc2ccccc2)c1)c1ccc(OC(F)F)cc1 (stereo not given in full),inactive
5,O=C(NC(=O)c1c(F)cccc1F)Nc1cc(Cl)c(OC(F)(F)C(F)F)c(Cl)c1,inactive
6,Cc1cc(N=Nc2ccccc2C)ccc1N,1.37 µM (active) and 969 nM (active)
7,Nc1ccc(Cl)cc1C(=O)c1ccccc1,inactive
8,CCOP(=S)(OCC)SCS(=O)(=O)CC,inactive
9,CC(O)C#N (stereo not given),inactive
10,CN(C)[C@@H]1C(=O)C(C(N)=O)=C(O)[C@@]2(O)C(=O)C3=C(O)c4c(O)ccc(Cl)c4[C@@](C)(O)[C@H]3C[C@@H]12,inactive
11,CCCN(CCC)c1c([N+](=O)[O-])cc(S(N)(=O)=O)cc1[N+](=O)[O-],57.2 µM (active)
12,O=C(O)c1cc[c]([Hg][Cl])cc1,inactive
13,S=C(SSC(=S)N1CCCCC1)N1CCCCC1,inactive
14,CCC[CH2][Sn]([CH2]CCC)([CH2]CCC)[O]C(=O)c1ccccc1,3.06 µM (active)
15,O=[N+]([O-])c1c2ccccc2cc2ccccc12,inactive
16,Clc1ccc(-c2ccc(Cl)c(Cl)c2Cl)c(Cl)c1Cl,inactive
17,c1ccc2cc3c(cc2c1)-c1cccc2cccc-3c12,7.59 µM (active)
18,Oc1ccc(C(c2ccc(O)cc2)(C(F)(F)F)C(F)(F)F)cc1,inactive
19,Clc1ccc(COC(Cn2ccnc2)c2ccc(Cl)cc2Cl)cc1 (stereo not given),inactive
20,CC(C)CC(C)N (stereo not given),inactive

row,SMILES,Potency
1,Fc1cccc(Cl)c1CCl,inactive
2,c1ccc(Nc2ccc3ccccc3c2)cc1,inactive
3,COc1ccc(/C(=C/C(=O)N2CCOCC2)c2ccc(Cl)cc2)cc1OC,inactive
4,C[C@H]1CC[C@@H]2[C@@H](C)[C@H]3[C@H](C[C@H]4[C@@H]5CC=C6CC(O[C@@H]7O[C@H](CO)[C@H](O)[C@H](O[C@@H]8O[C@H](CO)[C@@H](O)[C@H](O)[C@H]8O)[C@H]7O[C@H]7O[C@@H](C)[C@H](O)[C@@H](O)[C@H]7O)CC[C@]6(C)[C@H]5CC[C@]34C)N2C1 (stereo not given in full),inactive
5,CC(=O)c1cc(C(C)(C)C)cc2c1CCC2(C)C,inactive
6,Cc1cc(C(F)(C(F)(F)F)C(F)(F)F)ccc1NC(=O)c1cccc(I)c1C(=O)NC(C)(C)CS(C)(=O)=O,inactive
7,N#Cc1ccc(O)cc1,inactive
8,CC(C)CC(C)Nc1ccc(Nc2ccccc2)cc1 (stereo not given),inactive
9,CNC(C)Cc1ccc2c(c1)OCO2 (stereo not given),inactive
10,COC12CC[C@@]3(C[C@@H]1C(C)(O)C(C)(C)C)[C@H]1Cc4ccc(O)c5c4[C@@]3(CCN1CC1CC1)[C@H]2O5 (stereo not given in full),60.7 µM (active)
11,Oc1ccc(I)cc1,inactive
12,CC(=O)[O-].CC(=O)[O-].O.O.[Cd+2],inactive
13,CCCCCCCCc1ccc(O)cc1,43.5 µM (active)
14,ClC1=C(Cl)[C@]2(Cl)[C@H]3[C@H]([C@H]4C=C[C@H]3C4)[C@@]1(Cl)C2(Cl)Cl,inactive
15,ClCCN1CCOCC1,inactive
16,Nc1ccc(Cc2ccc(N)c(Cl)c2)cc1Cl,inactive
17,O=C1c2ccccc2C(=O)C1C(=O)C(c1ccccc1)c1ccc(Cl)cc1 (stereo not given),inactive
18,CC(C)OS(C)(=O)=O,inactive
19,N#Cc1c(-c2ccc(Cl)cc2)[nH]c(C(F)(F)F)c1Br,inactive
20,CC(Cl)CN(C)C (stereo not given),inactive
